PubChem BioAssay (NCATS)
Results filed as inconclusive are left out.

Test: qHTS Assay for Lipid Storage Modulators (AID 1519)
Details: Drosophila S3 cells, BODIPY lipid droplet/cell ratio, laser cytometry; measured here: cell count channel max response; cells loaded with oleic acid
In short: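 Cells seeded at 5,000 per well were treated with compounds over a concentration series and loaded with oleic acid (400 uM, as added). Lipid droplet fluorescence (488 nm excitation, 500-530 nm channel) was read by laser-scanning cytometry and normalized to 20 uM Triacsin C.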

Structure (SMILES) | max response [%]
COc1cc(-c2cc(=O)c3c(O)c(OC)c(OC)c(OC)c3o2)cc(OC)c1OC | 5.14
C#C[C@]1(O)CCC2C3CCC4=Cc5oncc5C[C@@]4(C)C3CC[C@@]21C (stereo not given in full) | 9.5
CC(=O)OC1CC2C(C)(C)C=CC(=O)[C@@]2(C)C2CC[C@@]3(C)C(c4ccoc4)OC(=O)C4OC43[C@]12C (stereo not given in full) | -8.35
CC1(C)CCC2(C(=O)O)CC[C@]3(C)C(=CCC4[C@]5(C)CCC(O)C(C)(C)C5C(O)C[C@]43C)C2C1 (stereo not given in full) | 9.57
CC1(C)C(=O)C2C[C@]3(O)C4=CC(=O)OC(c5ccoc5)[C@]4(C)CCC3[C@](C)(C2=O)C1CC(=O)O (stereo not given in full) | 1.91
Cc1cc(=O)oc2c(O)c(O)ccc12 | -3.48
C#C[C@@]1(O)CCC2C3CCC4=CC(=O)CCC4C3CC[C@@]21CC (stereo not given in full) | 17.8
C[C@@H]1CCC2[C@](C)(CO)C(O)CC[C@@]2(C)[C@@]12CC[C@](CO)(CCO)O2 (stereo not given in full) | 11.4
CC1(C)CCCC2(C)C3C(O)CC2(C)C(O)C31 (stereo not given) | -2.66
COc1ccc2c(c1OC)C(=O)O[C@H]2C1c2c(cc3c(c2OC)OCO3)CCN1C (stereo not given in full) | 20.9
CC(=O)O[C@](C)(CCC=C(C)C)C1CC=C(C)CC1 (stereo not given in full) | 17.9
COc1ccc(C2Oc3cc(OC)cc(OC)c3CC2O)cc1 (stereo not given) | 15.1
COc1cccc(O)c1O | 9.09
CC1(C)C[C@@H]2C(=O)CCC3O[C@@]3(C)CCC21 (stereo not given in full) | 20.7
CC(=O)OCC(=O)[C@]1(O)C(C)CC2C3CCC4=CC(=O)C=C[C@@]4(C)[C@]3(F)C(O)C[C@@]21C (stereo not given in full) | 9.77
O=C1c2ccccc2C(=O)c2c(O)c(O)cc(O)c21 | -4.21
CC(=O)OC1CC(OC(C)=O)[C@]2(C)C(CC(=O)[C@]3(C)C2CC[C@@]2(C)C(C(=O)O)OC(=O)C4OC423)C1(C)C (stereo not given in full) | 10.8
COC1=CC(=O)C(C(=O)c2ccccc2)=CC1=O | 13.1
COc1ccc(C2CC(=O)c3c(O)cc(O)cc3O2)cc1O (stereo not given) | 3.05
COc1ccc(-c2coc3c(O)c(OC)ccc3c2=O)cc1 | 25.3

Structure (SMILES) | max response [%]
COC(=O)/C(=C1\OC(=O)C(c2ccccc2)C1=O)c1ccccc1 (stereo not given) | 11.1
COC(=O)C1OC(=O)C2O[C@@]23[C@]2(C)C(OC(C)=O)CC4C(C)(C)C(=O)CC[C@]4(C)C2CC[C@@]13C (stereo not given in full) | -0.434
O=c1c(O)c(-c2ccccc2)oc2cccc(O)c12 | 9.77
Cc1cc(O)c(C=O)c(O)c1C(=O)O | 6.58
O=C(NC1CCCCC1)NC1CCCCC1 | 16.8
CC1(C)OC2CC3C4CC(F)C5=CC(=O)C=C[C@@]5(C)[C@@]4(F)C(O)C[C@@]3(C)[C@]2(C(=O)CO)O1 (stereo not given in full) | 10.6
O=c1cc(-c2ccccc2)oc2cccc(O)c12 | 2.34
COC(=O)CC1C(C)(C)C2(O)OC34CC2C(=O)[C@@]1(C)C3CC[C@]1(C)C4=CC(=O)OC1c1ccoc1 (stereo not given in full) | -0.136
CC1CC2C3CCC4=CC(=O)C=C[C@]4(C)[C@@]3(Cl)C(O)C[C@]2(C)C1(OC(=O)c1ccco1)C(=O)CCl (stereo not given in full) | -6.79
S=c1ccss1 | 5.82
CC1(C)C(O)C=C[C@@]2(C)C1CC(=O)O[C@@]1(C)C3=CC(=O)OC(c4ccoc4)[C@]3(C)CCC21 (stereo not given in full) | 1.87
COc1ccc(-c2coc3cc(O)ccc3c2=O)c(OC)c1 | 3.06
COc1cc(O)cc(OC)c1OC | -14
CC1CC[C@@]23CCC4(C)[C@@]5(C)CCC6C(C)(C)C(O)CC[C@@]6(C)C5C=C[C@@]4(OC2=O)C3C1C (stereo not given in full) | 9.51
CC1(C)CC[C@]2(C(=O)O)CC[C@@]3(C)C(=CCC4[C@@]5(C)CCC(O)[C@@](C)(CO)C5CC[C@@]43C)C2C1 (stereo not given in full) | 5.6
COC(=O)c1cc(OC)c(=O)c2c(OC)c(OC)ccc2c1 | -2.75
COc1ccc(C2CC(=O)c3ccc(OC)cc3O2)cc1 (stereo not given) | 32.1
CCOC(=O)C(Cc1ccc(O)cc1)NC(C)=O (stereo not given) | 6.37
COc1ccc(C(=O)c2ccc(O)cc2)c(O)c1O | 2.91
CC(C)=CCOc1cc2oc(=O)ccc2cc1O | -16.3
